According to PubChem BioAssay (NCI):
The panel holds about 79,000 compounds, 15% with a hit somewhere; the sample as a whole holds those more often. A number with no mark means an inactive call. The source made the active and inactive calls. Cut-off read from the data, not from the text of the source: active = growth inhibition above about 70%; inactive = the rest.

How the values were obtained:
[1] = NCI Yeast Anticancer Drug Screen. Data for the rad50 strain (AID 155);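 note: 0% = growth of vehicle-only cultures of the same strain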; conditions: S. cerevisiae rad50 strain growth inhibition, stronger effect = higher value
Outline: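 Compounds were tested on a yeast strain with an engineered DNA damage repair alteration; the reported value is growth inhibition normalised to vehicle treatment.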

[2] = NCI Yeast Anticancer Drug Screen. Data for the mec2-1 strain (AID 157); conditions: S. cerevisiae mec2-1 strain, stronger effect = higher value
Outline: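 Mutant yeast (mec2-1) grown with compound; growth inhibition relative to vehicle control reported.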

[3] = NCI Yeast Anticancer Drug Screen. Data for the sgs1 mgt1 strain (AID 161);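 note: 0% = growth of cultures given vehicle only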; conditions: S. cerevisiae sgs1 mgt1 strain, stronger effect = higher value
Outline: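 This yeast growth screen uses a strain with defined DNA-repair lesions; compound-treated growth is compared with vehicle-treated growth.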

[4] = NCI Yeast Anticancer Drug Screen. Data for the cln2 rad14 strain (AID 165);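 note: 0% = growth equal to vehicle treated cultures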; conditions: S. cerevisiae cln2 rad14 strain, stronger effect = higher value
Outline: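 Readout is yeast growth inhibition versus vehicle-treated controls, using a strain with cln2 and rad14 alterations exposed to compound.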

[5] = NCI Yeast Anticancer Drug Screen. Data for the bub3 strain (AID 167); conditions: S. cerevisiae bub3 mutant strain, stronger effect = higher value
Outline: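 Growth of a checkpoint-deficient yeast mutant is measured after compound exposure. Values represent inhibition relative to vehicle.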

[6] = NCI Yeast Anticancer Drug Screen. Data for the mlh1 rad18 strain (AID 175); conditions: S. cerevisiae mlh1 rad18 strain growth inhibition, stronger effect = higher value
Outline: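 Genetically defined yeast (DNA repair-deficient) exposed to compounds; growth inhibition determined relative to vehicle.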

[7] = at 5.0 µM (retest, dose inferred, filed as 0.5)
[8] = at 50.0 µM (retest, dose inferred, filed as 5.0)

SMILES | growth inhibition [1, 7] | growth inhibition [1, 8] | growth inhibition ([1]; at 50.0 µM) | growth inhibition [2, 7] | growth inhibition [2, 8] | growth inhibition ([2]; at 50.0 µM) | growth inhibition [3, 7] | growth inhibition [3, 8] | growth inhibition ([3]; at 50.0 µM) | growth inhibition [4, 7] | growth inhibition [4, 8] | growth inhibition ([4]; at 50.0 µM) | growth inhibition [5, 7] | growth inhibition [5, 8] | growth inhibition ([5]; at 50.0 µM) | growth inhibition [6, 7] | growth inhibition [6, 8] | growth inhibition ([6]; at 50.0 µM)
C#CCN(N=O)C(=O)NCCCC(NC(C)=O)C(=O)NCc1ccccc1 (configuration not stated) | -4% | 19% | 78.9% (active) | -26% | -10% | -5.35% | 3% | 36% | 43.6% | -8% | 12% | 27.1% | 6% | 26% | -13.6% | -2% | 42% | 25.8%
O=C1C(=Cc2ccccc2O)N=C(c2ccccc2)N1n1c(-c2ccccc2)nc2ccccc2c1=O | 5% | 31% | 58% | -3% | 22% | 49.2% | 0% | 24% | 75.7% (active) | 8% | 33% | 50.3% | -13% | 45% | 80.2% (active) | 11% | 39% | 73.3% (active)
CC(C)(C)[Si](C)(C)OCC1OC(n2cnc3c(NC(=O)c4ccccc4)ncnc32)CC1O (configuration not stated) | 2% | 4% | 10% | -2% | 4% | -28.8% | -1% | 6% | 3.25% | -1% | 2% | 77.6% (active) | -2% | -4% | 10.5% | -2% | 4% | 32.5%
CN(C)S(=O)(=O)c1cc(Cl)ccc1NN | -114% | -20% | 59.6% | -44% | -41% | 36.9% | -56% | -21% | 44% | -41% | -22% | 19.2% | -71% | -14% | 78.4% (active) | -119% | -32% | 48.6%
Cc1c2ccccc2c(C)n2c1nc1cc(Cl)c(Cl)cc12 | 12% | 95% (active) | 86.2% (active) | 7% | 93% (active) | 91.3% (active) | 26% | 45% | 89.3% (active) | 27% | 95% (active) | 87.1% (active) | 18% | 97% (active) | 89.9% (active) | 23% | 96% (active) | 85.6% (active)
Cc1ccc(S(=O)(=O)NCCSCCSCCNS(=O)(=O)c2ccc(C)cc2)cc1 | -1% | -7% | 55.4% | -2% | -8% | 92.2% (active) | -2% | 1% | 50.5% | -3% | -5% | 86.9% (active) | 0% | -1% | 94.6% (active) | -2% | -2% | 55.2%
Nc1ccccc1[S][Sn]([c]1ccccc1)([c]1ccccc1)[c]1ccccc1 | 99% (active) | 98% (active) | 98.5% (active) | 99% (active) | 98% (active) | 98.5% (active) | 99% (active) | 99% (active) | 98.5% (active) | 98% (active) | 98% (active) | 98% (active) | 97% (active) | 99% (active) | 98.3% (active) | 99% (active) | 99% (active) | 98.3% (active)
O=Cc1c(I)cc(I)c(O)c1I | 45% | 88% (active) | 98.6% (active) | 46% | 99% (active) | 98.7% (active) | 79% (active) | 100% (active) | 97.9% (active) | 42% | 97% (active) | 95.1% (active) | 44% | 67% | 96.8% (active) | 56% | 97% (active) | 97.3% (active)
O=C1c2ccc(S(=O)(=O)O)cc2C(=O)c2ccc(S(=O)(=O)O)cc21 | 3% | 23% | 49.3% | -1% | 21% | 25.5% | 5% | 36% | 47.5% | 2% | 26% | -62.8% | 1% | 19% | 55.4% | 4% | 31% | 74% (active)
